26 molecules from PubChem BioAssay (NCATS) can be followed below.

For test [1], the target named is Calcium and integrin-binding protein 1 (Homo sapiens) (UniProt Q99828). The experiment in a line: Primary qHTS for Identification of Calcium Integrin Binding Protein 1 (CIB1) Competitor (AID 1508620).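 As to activity change, negative = inhibition: GST tagged CIB1 binding a fluorescein labelled alphaIIb integrin peptide tracer; top concentration of the series differs between compounds.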 The procedure, abridged:
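Fluorescence polarization competition: CIB1-GST (1 uM final) preincubated with compound 15 min at room temperature, then FITC-labeled alphaIIb peptide (100 nM final) added for another 15 min. Polarization read at Ex 480/Em 540.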

Test [2] can be described thus: Primary qHTS for inhibitors of nuclear receptor binding SET domain protein 2 (NSD2) in an isogenic RCH-ACV NSD2 p.E1099K mutant (9B) (AID 1645876). Also: nearly all actives have a fitted effect of over 70% in size.
The nature of test [3]: Primary qHTS for inhibitors of nuclear receptor binding SET domain protein 2 (NSD2) in an RCH-ACV wild type WT cells (2C) (AID 1645877). Also: nearly all actives have a fitted effect of over 70% in size. For orientation: Quantitative high-throughput screening tests each substance at several concentrations.

Values joined by “and” are separate entries in the source; they are usually repeats but may differ in a detail not shown here. Equal values may be shown once. Results filed as inconclusive are left out. A number with no mark means an inactive call. Active and inactive are the calls of the source. Calls follow the shape of the dose curve; as a rule, active = well fitted curve in the direction sought with a large enough effect; inconclusive = small, poorly fitted or top-dose-only effect, or another doubt; inactive = no such curve, though single readings can be large; an effect the other way counts as inactive or inconclusive.
% is scaled to controls: 0 for no effect and ±100 for the full control effect; potency is read from the fitted curve at half-maximal effect.

Sequence of Calcium and integrin-binding protein 1 (Homo sapiens) (Q99828 whole entry, looked up): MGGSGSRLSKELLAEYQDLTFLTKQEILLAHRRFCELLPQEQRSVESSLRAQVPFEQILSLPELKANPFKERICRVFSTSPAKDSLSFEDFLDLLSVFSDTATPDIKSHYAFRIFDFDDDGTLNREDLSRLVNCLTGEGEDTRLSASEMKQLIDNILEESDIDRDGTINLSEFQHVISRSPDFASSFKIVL

For the molecule `CC(C)CCNC(=O)[C@H](CC(C)C)NC(=O)[C@H]1O[C@@H]1C(=O)O`, the Potency entry in test [1], in test [2] and in test [3] was “inactive” each time.
Take `COc1cc(N2CCC(N3CCN(C)CC3)CC2)ccc1Nc1ncc(Cl)c(Nc2ccccc2P(C)(C)=O)n1`: the Potency result in test [1] was “inactive”. Besides, the Potency in test [2] is 3.65 µM (active) and 1.05 µM (active); in test [3], 4.09 µM (active) and 1.48 µM (active).
For `CC(C)(C)C1CCN(C(=O)n2ncc(C(O)(c3ccccc3)c3ccccc3)n2)CC1`, in test [1], the Potency entry was “inactive”. The results for the Potency in test [2] and in test [3] were 20.5 µM (active) and 11.5 µM (active), respectively.
With `C=C1CO[C@@]2(O[C@H]3CC4C5CC=C6C[C@@H](O)C[C@@H](O[C@@H]7OC[C@H](O)[C@H](O[C@@H]8OC[C@@H](O)[C@H](O)[C@H]8O)[C@H]7O[C@@H]7O[C@@H](C)[C@H](OC(C)=O)[C@@H](OC(C)=O)[C@H]7OC(C)=O)[C@]6(C)C5CC[C@]4(C)[C@@H]3[C@@H]2C)[C@@H](O)[C@H]1OC1OC(C)C(O)C(O)C1O` (stereo partly drawn), the activity change, negative = inhibition in test [1] was -5.12% [at 12.4 µM]. The Potency in test [2] and in test [3] was 2.18 µM (active) throughout.
On to `COc1ccc(CCc2nc3c(C)c(-c4c(C)noc4C)c(C)cc3n2CCN2CCOCC2)cc1`, for which, in test [1], the Potency entry is “inactive”. The Potency in test [2] and in test [3] was 18.3 µM (active) each time.
Regarding `CC(C)=CCC/C(C)=C/COCC1OC(n2ccc(=O)[nH]c2=O)C(O)C1O` (stereo not drawn), in test [1], the Potency result is “inactive”. For the same molecule, the Potency in test [2] is 4.01 µM (active); in test [3], 2.01 µM (active).
For the molecule `CC(C)(F)CC(NC(c1ccc(-c2ccc(S(C)(=O)=O)cc2)cc1)C(F)(F)F)C(=O)NC1(C#N)CC1` (stereo not drawn), the Potency result in test [1], in test [2] and in test [3] was “inactive” throughout.
Turning to `C=C1CC2OC(=O)C(COC)C2C(OC(=O)/C(C)=C\C)CC2(C)OC1=CC2=O` (stereo not drawn), the Potency entry in test [1] was “inactive”. Besides, the Potency is 3.58 µM (active) in test [2] and 2.26 µM (active) in test [3].
For `O=C(Nc1cnc(Cl)nc1)c1ccc(F)c(F)c1` the same measures were “inactive”, “inactive” and “inactive”.
For `COc1cc(S(C)(=O)=O)ccc1Nc1nc2ccc(-c3ccc(NC(=O)[C@H](C)c4ccc(F)cc4)cc3)cn2n1` the same measures were “inactive”, 0.742 µM (active) and 0.417 µM (active).
On the same counts, the results for `C=C1C(=O)OC2/C=C(\CO)CC/C=C(\C=O)C(OC)C(OC(=O)C(C)CC)C12` (stereo not drawn) are “inactive”, 7.96 µM (active) and 5.02 µM (active).
`CO[C@H]1[C@@H](O)[C@H](O[C@H]2CC[C@@]3(C)C(CCC4C3CC[C@]35COC6(COC(=O)C6)C3CCC45O)C2)O[C@@H](C)[C@@H]1OC1OC(CO)C(OC2OC(CO)C(O)C(O)C2O)C(O)C1O` (stereo partly drawn): the Potency entry in test [1] was “inactive”. Also, the Potency in test [2] and in test [3] was 3.88 µM (active) each time.
With `CN1CCN(C2CCN(C(=O)Nc3cc(Oc4ccc(NC(=O)C5(C(=O)Nc6ccc(F)cc6)CC5)c(F)c4)ccn3)CC2)CC1`, the Potency entry in test [1] is “inactive”. The Potency in test [2] is 6.49 µM (active) and 11.8 µM (active); in test [3], 7.28 µM (active) and 10.5 µM (active).
`COc1cc(/C=C/C(=O)NCCn2c(C(F)(F)F)cc3ccccc32)cc(OC)c1OC`: the Potency entry in test [1], in test [2] and in test [3] was “inactive” each time.
Regarding `CC(=O)O[C@]1(C(C)=O)CC[C@H]2[C@@H]3CCC4=CC(=O)CCC4=C3[C@@H](c3ccc(N(C)C)cc3)C[C@@]21C`, the Potency entry in test [1] was “inactive”. Moreover, the Potency in test [2] and in test [3] was 23 µM (active) each time.
Regarding `CC1CCCC[C@H]2C(=O)C=C[C@H](O)[C@@H]2CC(=O)O1` (stereo partly drawn), the Potency in test [1] is 28.2 µM (active); in test [2] it was 3.25 µM (active); in test [3] it was 2.05 µM (active).
For `Cc1cc2c(F)c(Oc3ncnn4cc(OCC(C)OC(=O)C(C)N)c(C)c34)ccc2[nH]1` (stereo not drawn) the same measures were “inactive”, 9.34 µM (active) and 8.33 µM (active).
Take `COCCNCc1ccc(-c2cc3nccc(Oc4ccc(NC(=O)C5(C(=O)Nc6ccc(F)cc6)CC5)cc4F)c3s2)nc1`: the Potency entry in test [1] was “inactive”. The values for the Potency in test [2] and in test [3] were 2.9 µM (active) and 2.63 µM (active), respectively.
In the case of `C[C@@H]1C[C@H]2O[C@@]3(O[C@@H]2C(C)(C)O)C(O)[C@@]2(C)C4CCC5C(C)(C)[C@@H](O[C@H]6OC[C@H](O)[C@@H](O)[C@@H]6O)CC[C@@]56C[C@@]46CC[C@]2(C)C13` (stereo partly drawn), the Potency entry in test [1], in test [2] and in test [3] was “inactive” in each case.
As to `Cc1[nH]c2ccccc2c1CCNCc1ccc(/C=C/C(=O)NO)cc1`, the Potency entry in test [1] was “inactive”. In addition, the Potency was 18.3 nM (active) and 52.5 nM (active) in test [2]; 18.3 nM (active) and 52.5 nM (active) in test [3].
Take `C=C1C(=O)O[C@@H]2/C=C(\CO)CC/C=C(/C=O)C[C@@H](O)[C@@H]12`: the Potency entry in test [1] was “inactive”. The Potency in test [2] is 6.49 µM (active); in test [3], 4.09 µM (active).
For `C=C1C(=O)OC2/C=C(\COC(C)=O)CC/C=C(\C=O)CC(OC(=O)CC(C)C)C12` (stereo not drawn) the same measures were “inactive”, 2.24 µM (active) and 1.59 µM (active).
On the same counts, the results for `C=CS(=O)(=O)NC1CCN(C(=O)CNc2cc(I)c(Cl)cc2OC)CC1` are “inactive”, 4.59 µM (active) and 3.25 µM (active).
For `NC(=O)CCCSc1nc(N)nc(-c2c(Cl)cc3c4c(cccc24)COC3)n1` the same measures were “inactive”, 0.183 µM (active) and 0.23 µM (active).
For `CC1(C)CCCC2(C)C1C(OC(=O)/C=C/C=C/C=O)C=C1COC(=O)C12O` (stereo not drawn), the Potency result in test [1] was “inactive”. For the same molecule, the values for the Potency in test [2] and in test [3] were 7.09 µM (active) and 3.55 µM (active), respectively.
For `COC1=CC(=O)C[C@@H](C)[C@@]12Oc1c(Cl)c(OC)cc(OC)c1C2=O` the same measures were “inactive”, “inactive” and “inactive”.
